PfM18AAP inh-1 = PfM18AAP inhibitors, malaria aminopeptidase, primary screen, biochemical, QFRET, recombinant enzyme; inhibition, % at 7.35 µM; M18 aspartyl aminopeptidase (Plasmodium falciparum 3D7); 290,000 tested, 1.2% active; H-Glu-NHMec fluorogenic cleavage; AID 1822, 2009;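 active = inhibition above the campaign mean inhibition over all tested compounds plus 3 SD, cut at about 28% in these data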
IDE cell inh = human IDE inhibitors in live cells, primary screen, fluorescence polarization, HEK cells, FAbetaB substrate; FAbetaB cleavage; Insulin-degrading enzyme (Homo sapiens), P14735; 320,000 tested, 0.41% active; inhibition, % at 5.59 µM;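 active = percent inhibition above the average of all tested compounds plus 3 SD, set per screening campaign, cut at about 16% in these data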;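 also: IDE supplied by intact live HEK cells; FP after avidin binding of uncleaved biotin substrate so inhibition keeps polarization high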
ALR inh = inhibitors of human ALR sulfhydryl oxidase, primary screen, biochemical, H2O2 detection, HRP-luminol luminescence, single point; FAD-linked sulfhydryl oxidase ALR (Homo sapiens), P55789; purified ALR, DTT oxidation; inhibition, % (no concentration beside the values); 290,000 tested, 3.8% active;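 active = mean replicate inhibition above about 79%, with every replicate also reaching it, limit read from the data; inconclusive = only one of the two criteria met; inactive = mean below limit and not every replicate reaching it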
Target sequence (P55789 whole entry, looked up): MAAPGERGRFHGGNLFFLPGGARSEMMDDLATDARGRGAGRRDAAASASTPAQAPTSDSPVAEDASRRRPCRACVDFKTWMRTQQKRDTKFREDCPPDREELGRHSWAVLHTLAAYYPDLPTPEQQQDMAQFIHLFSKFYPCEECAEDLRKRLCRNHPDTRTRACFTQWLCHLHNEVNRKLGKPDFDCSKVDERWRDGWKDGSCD
IDE cell activ = human IDE activators in live cells, primary screen, fluorescence polarization, HEK cells, FAbeta-B substrate. AID 493087, 2011. Insulin-degrading enzyme (Homo sapiens), P14735. activation, % at 5.96 µM. 340,000 tested, 0.073% active. FAbeta-B cleavage; 0% vehicle, 100% cell-free pure enzyme wells;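 active = activation above the mean of all tested compounds plus 3 SD, set per screening campaign, cut at about 17% in these data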
CaV13 ICDI inh = Disruptors of the CACNA1D IQ motif to Ca2+-dependent inactivation inhibitor domain association, primary screening, Förster resonance energy transfer in intact living …. HEK cells, CFP/YFP FRET ICDI-IQ, plate reader, 10 min; percent FRET-ratio fall versus neutral wells. inhibition, % at 12.3 µM. 340,000 tested, 0.098% active;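 active = mean replicate inhibition of at least 30% and at least 1% of replicates passing that level; inconclusive = only one of the two criteria is met; inactive = neither criterion is met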
PolyA inhibitor = polyadenylation inhibitors in yeast reporter cells, primary screen, luminescence, S. cerevisiae | S. cerevisiae SKY197-pL101 polyadenylation reporter, beta-gal luminescence; efflux-impaired pdr1/pdr3 knockout yeast; score 100 = 6 SD above DMSO | 300,000 tested, 0.02% active | activity score, % at 12 µM;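 active = lowest replicate activity score at least 50, where 100 means six control SD above control mean; inconclusive = lowest score under 50 but half or more replicates reach 50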;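 also: yeast exposed to compound for 9 h at 30 °C; higher score means more reporter readthrough which indicates perturbed polyadenylation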
PfM18AAP inh-2 = PfM18AAP inhibitors, malaria aminopeptidase, confirmation, biochemical, QFRET, recombinant enzyme, triplicate; shares compounds with PfM18AAP inh-1; H-Glu-NHMec fluorogenic cleavage; inhibition, % at 7.35 µM; 2,400 tested, 28% active;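 active = mean inhibition over replicate wells above the hit cutoff set for the earlier primary screen, cut at about 29% in these data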
CTSL1 counter = cathepsin L1 inhibitors, retest, confirmation, counter-screen for PFM18AAP inhibitor project, biochemical, QFRET, triplicate. shares compounds with PfM18AAP inh-1. purified cathepsin L1, Z-Leu-Arg-MCA fluorescence. inhibition, % at 5.96 µM. 2,400 tested, under 10 active;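 active = average inhibition across replicates above the hit cutoff set in the earlier primary screen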
Target sequence (P07711 whole entry, looked up): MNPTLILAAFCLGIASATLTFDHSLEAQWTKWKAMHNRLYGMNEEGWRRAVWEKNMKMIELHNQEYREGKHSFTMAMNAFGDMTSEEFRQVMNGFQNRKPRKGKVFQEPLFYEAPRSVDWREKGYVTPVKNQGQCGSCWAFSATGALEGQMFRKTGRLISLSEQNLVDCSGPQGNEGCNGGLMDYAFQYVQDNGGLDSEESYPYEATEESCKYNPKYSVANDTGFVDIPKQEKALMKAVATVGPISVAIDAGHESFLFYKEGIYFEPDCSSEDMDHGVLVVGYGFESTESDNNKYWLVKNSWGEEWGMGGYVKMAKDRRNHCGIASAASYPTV
Of the large screens only hits and unclear results are named; the others gave an inactive call (follow-up assays come after a bar, where shown); ! = not active in a repeat. Most compounds without a hit are left out; they make up all but 4.1% or so of the library.

CC(Oc1ccc2ccc(=O)oc2c1)C(=O)NCCN1CCOCC1 (stereo not drawn)	none
COc1cccc2cc(C(=O)N(Cc3ccccc3)CC3CCCO3)c(=O)oc12 (stereo not drawn)	PfM18AAP inh-1 34.8 | PfM18AAP inh-2 inactive | CTSL1 counter inactive
Nc1cc(-c2ccccc2)ccc1O	PfM18AAP inh-1 35!, ALR inh 99 | PfM18AAP inh-2 inactive | CTSL1 counter inactive
CC(C)/C=C(/C(=O)c1ccc(Cl)cc1Cl)n1cncn1	PfM18AAP inh-1 49, ALR inh 97 | PfM18AAP inh-2 inactive | CTSL1 counter inactive
CCOc1cc(C(C(=O)NCC2CCCO2)N(C(=O)Cn2nnc3ccccc32)c2ccc(NC(C)=O)cc2)ccc1O (stereo not drawn)	none
CCCc1nnc(NC(=O)Cn2c(=O)oc3cc(Br)ccc32)s1	none (no result: PolyA inhibitor)
NNc1nc2c(-c3cccc(C(F)(F)F)c3)nnn2c2ccccc12	PfM18AAP inh-1 35 (no result: IDE cell inh) | PfM18AAP inh-2 inactive | CTSL1 counter inactive
Clc1ccc(-n2cccc2/C=N/n2cnnc2)cc1	PfM18AAP inh-1 41 (no result: CaV13 ICDI inh) | PfM18AAP inh-2 inactive | CTSL1 counter inactive
S=C(NCCc1ccccc1)Nc1ncccn1	none (no result: PfM18AAP inh-1, IDE cell inh, ALR inh, PolyA inhibitor)
CN(CC(=O)Nc1ccc(Cl)c(C(F)(F)F)c1)C(=O)c1ccc(OCC2CCCO2)cc1 (stereo not drawn)	none (no result: PfM18AAP inh-1)
CN(C(=O)CSc1nnc(-c2ccc(Cl)cc2)n1C)C1CCS(=O)(=O)C1 (stereo not drawn)	none (no result: PfM18AAP inh-1, ALR inh, PolyA inhibitor)
O=C(CCCC1=NS(=O)(=O)c2ccccc2N1)N1CCN(c2ccc(Cl)cc2)CC1	ALR inh 96
CCCCN1C(=O)C(CC(=O)NC2CCCC2)CC(C(=O)N2CCOCC2)=C1C (stereo not drawn)	none (no result: PfM18AAP inh-1, IDE cell inh, ALR inh, IDE cell activ, PolyA inhibitor)
Cc1cccc(NC(=S)NC2CCCC2)n1	PfM18AAP inh-1 44 | PfM18AAP inh-2 inactive | CTSL1 counter inactive
CCn1c(=O)n(CC)c2cc(N3CCCC3)c(NC(=O)c3ccccc3F)cc21	none (no result: ALR inh)
O=C(O)CC1CCC(=C(Cl)Cl)C1 (stereo not drawn)	PfM18AAP inh-1 64 (no result: PolyA inhibitor) | PfM18AAP inh-2 inactive | CTSL1 counter inactive
COc1ccc(C(=O)NCC2(c3ccc(OC)c(OC)c3)CCCC2)c(OC)c1	PolyA inhibitor inconclusive
COc1cc(Cl)ccc1NC(=S)N(CCCN1CCOCC1)Cc1cn(C)c2ccccc12	PfM18AAP inh-1 32 | PfM18AAP inh-2 inactive | CTSL1 counter inactive
Cc1cccc2sc(NNC(=O)c3ccc(S(=O)(=O)N4CCCC(C)C4)cc3)nc12 (stereo not drawn)	PfM18AAP inh-1 38, CaV13 ICDI inh 43 (no result: ALR inh) | PfM18AAP inh-2 inactive | CTSL1 counter inactive
O=S(=O)(Nn1cnnc1)c1ccc(F)cc1	PfM18AAP inh-1 41.5 (no result: IDE cell activ) | PfM18AAP inh-2 48.2 | CTSL1 counter inactive
CC(C)(C)OC(=O)C[C@@H]1C/C=C\C[C@H](CC(=O)N(CCO)Cc2ccccc2)C(=O)N2CCC[C@H]2COC1=O	none (no result: PfM18AAP inh-1, PolyA inhibitor)
Cc1nnc(SCc2ccc([N+](=O)[O-])cc2)[nH]c1=O	none
CCOc1cc(/C=N\n2nnnc2N)ccc1O	ALR inh 99
CC(=O)Nc1ccc(S(=O)(=O)NNc2ccc([N+](=O)[O-])cc2)cc1	PfM18AAP inh-1 46, ALR inh 98 | PfM18AAP inh-2 inactive | CTSL1 counter inactive
NS(=O)(=O)c1ccc(NC(=S)N2CCC(Cc3ccccc3)CC2)cc1	PfM18AAP inh-1 37 | PfM18AAP inh-2 inactive | CTSL1 counter inactive
CC(C)(C)OC(=O)N1CCCC(C(=O)Nc2ccc(C(=O)NC3CC3)cc2)C1 (stereo not drawn)	none (no result: PfM18AAP inh-1, IDE cell inh, ALR inh, PolyA inhibitor)
COc1cccc(-c2cc(C(=O)NN3CCOCC3)c3ccccc3n2)c1	none
CN(C)S(=O)(=O)N1CCC(n2nccc2NC(=O)CCCc2ccccc2)CC1	none
C#CCNc1cc(-c2ccccc2)nc2ncnn12	none
Cc1ccc(F)cc1NC(=O)N1CCN(c2ccnc3cc(Cl)ccc23)CC1	none (no result: ALR inh)
O=C(NC1CCCCC1)C(c1ccncc1)N(Cc1ccc2c(c1)OCO2)C(=O)C(F)(F)F (stereo not drawn)	PfM18AAP inh-1 41.1 | PfM18AAP inh-2 inactive | CTSL1 counter inactive
C=CCn1c(-c2cc(-c3ccccc3)sc2N)n[nH]c1=S	PfM18AAP inh-1 28.3, ALR inh 92.9 (no result: IDE cell activ)
OC(CN1CCCCC1)CN(c1ccccc1)c1ccccc1 (stereo not drawn)	ALR inh 98.3
O=C(CSc1nc2ccccc2n1Cc1ccccc1Cl)N/N=C/c1ccccc1C(=O)O	none (no result: ALR inh)
O=C1CCC(=O)c2ccc3c4c(ccc1c24)CC3	none (no result: PfM18AAP inh-1, IDE cell inh, ALR inh, PolyA inhibitor)
C/C(=N\Nc1nc(C)cc(-c2ccccc2)n1)c1ccc(C)o1	PfM18AAP inh-1 52 | PfM18AAP inh-2 inactive | CTSL1 counter inactive
N#Cc1c(SCC(=O)Nc2nncs2)sc2c(O)cc(=O)[nH]c12	PfM18AAP inh-1 53 | PfM18AAP inh-2 29 | CTSL1 counter inactive
Cc1ccc(NC(=O)Nn2cnnc2)cc1Cl	PfM18AAP inh-1 69 | PfM18AAP inh-2 54 | CTSL1 counter inactive
COc1ccc(N2C(=O)CC(NCCNc3ccc([N+](=O)[O-])cn3)C2=O)cc1 (stereo not drawn)	none
COc1cc(/C=N/NC(=O)Cc2csc(N3CCOCC3)n2)cc(OC)c1O	PfM18AAP inh-1 32, ALR inh 99 | PfM18AAP inh-2 inactive | CTSL1 counter inactive
Cc1ccc(S(=O)(=O)CCC(=O)OCC(=O)Nc2cc(F)ccc2C)cc1	none (no result: PfM18AAP inh-1)
CC(C)n1c(SCC(=O)Nc2nncs2)nnc1-c1ccco1	PfM18AAP inh-1 74 (no result: IDE cell activ, CaV13 ICDI inh) | PfM18AAP inh-2 60 | CTSL1 counter inactive
CCc1ccc(N=C2NC(=O)/C(=C/c3ccc(OCC(=O)O)c(OC)c3)S2)cc1	none (no result: IDE cell inh, ALR inh)
CCC(=O)NNc1nc2c(C)cccc2s1	PfM18AAP inh-1 48 | PfM18AAP inh-2 inactive | CTSL1 counter inactive
CCOc1ccc(S(=O)(=O)Nc2ccc(O)c(Sc3ncn[nH]3)c2)cc1	PfM18AAP inh-1 54, ALR inh 99 | PfM18AAP inh-2 inactive | CTSL1 counter inactive
O=C(CNS(=O)(=O)c1ccccc1)OCC(=O)c1ccc([N+](=O)[O-])cc1	PfM18AAP inh-1 33 | PfM18AAP inh-2 inactive | CTSL1 counter inactive
NC(=O)NNc1ncc(C(F)(F)F)cc1Cl	PfM18AAP inh-1 45, ALR inh inconclusive | PfM18AAP inh-2 36 | CTSL1 counter inactive

Bioassay records: PubChem BioAssay, several laboratories
